# Laboratory results as given in PubChem BioAssay (Tox21).
# Results filed as inconclusive are left out. Some compounds were tested as several samples or in several runs, with calls that do not always agree. The source made the active and inactive calls. The call rests on the fitted dose curve.
# Target: 5-hydroxytryptamine receptor 2A (Homo sapiens) (UniProt P28223)
# Experiment: 5-hydroxytryptamine receptor 2A (HTR2A) small molecule antagonists, cell-based qHTS assay (AID 1963586); further: nearly all actives have a fitted effect of over 45% in size
# Settings: HTR2A-CHO cells, DOI-induced calcium flux, fluorescence; series mostly up to 61.5 µM; activity, negative = inhibition: at the top concentration
# Text: National Center for Advancing Translational Sciences [NCATS]
# Division of Preclinical Innovation [DPI]
# U.S. Environmental Protection Agency [EPA]
# National Institutes of Environmental Health Sciences [NIEHS]
# National Toxicology Program [NTP]
# U.S. Food and Drug Administration [FDA]
# The HTR2A receptor is a subtype of the 5-HT2 receptor that belongs to the serotonin receptor family and is a G protein-coupled receptor (GPCR). The HTR2A-CHO cell line stably expressing human 5-hydroxytryptamine receptor 2A (HTR2A) can be used for screening antagonists of interactions between 5-HT2 and its ligands. The HTR2A-CHO calcium flux assay is a homogeneous fluorescence-based assay for detecting the intracellular calcium level using FDSS kinetic plate reader system.
# Tox21 Assay Protocol Summary:
# HTR2A-CHO cells were dispensed at 2000 cells/3uL/well in 1536-well black-clear bottom plates using a Multidrop Dispenser. After the assay plates were incubated at a 37 C/5% CO2 incubator for 18 h, 3 uL of Dye Loading Buffer was transferred to the assay plate by a Flying Reagent Dispenser. The assay plates were incubated at 37 C for 1h. For antagonist mode, 23 nL of compounds dissolved in DMSO, positive controls or DMSO only was transferred to the assay plate by a pin tool. After 5 min incubation at room temperature, 1.5 uL of 4-Iodo-2,5-dimethoxy-alpha-methylbenzeneethanamine hydrochloride (DOI) at 4nM was added to each well. The fluorescence intensity in the plates was measured using FDSS 7000EX kinetic plate reader for 3 min at 1 sec intervals.
# On the % scale 0 is the no-effect control and ±100 the full control effect; potency means the concentration at half of the fitted maximal effect.
# 5-hydroxytryptamine receptor 2A (Homo sapiens), sequence (P28223 whole entry, looked up): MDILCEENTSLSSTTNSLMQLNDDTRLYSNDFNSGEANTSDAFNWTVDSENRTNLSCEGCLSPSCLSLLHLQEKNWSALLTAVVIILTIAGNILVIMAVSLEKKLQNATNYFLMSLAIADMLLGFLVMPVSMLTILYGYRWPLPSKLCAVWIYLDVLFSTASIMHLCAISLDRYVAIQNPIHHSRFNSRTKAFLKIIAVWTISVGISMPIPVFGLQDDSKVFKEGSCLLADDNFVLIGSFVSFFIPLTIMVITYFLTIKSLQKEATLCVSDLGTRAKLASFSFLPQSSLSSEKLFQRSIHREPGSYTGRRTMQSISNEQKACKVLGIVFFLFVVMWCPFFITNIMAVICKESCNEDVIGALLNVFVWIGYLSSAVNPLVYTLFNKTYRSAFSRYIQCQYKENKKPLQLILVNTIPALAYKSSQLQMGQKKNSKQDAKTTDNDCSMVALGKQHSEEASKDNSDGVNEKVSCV
SMILES,Potency,"activity, negative = inhibition"
CCCN(CCC)N=O,inactive,–
CCOC(=O)C1(c2ccccc2)CCN(CCC(C#N)(c2ccccc2)c2ccccc2)CC1,130 nM (active),–
Cc1ccc(O)c(C)c1,–,12% (inactive)
O=C1CCCO1,inactive,–
C[C@]12CCC(=O)C=C1CC[C@@H]1[C@@H]2CC[C@]2(C)C(=O)CC[C@@H]12,inactive,–
Cl,inactive,–
COc1nc(C)nc(NC(=O)NS(=O)(=O)c2ccccc2Cl)n1,–,26% (inactive)
CN(C)c1ccc(C(=O)c2ccc(N(C)C)cc2)cc1,–,31.9% (inactive)
CNc1cnn(-c2cccc(C(F)(F)F)c2)c(=O)c1Cl,inactive,–
C=C(Cl)CCl,–,13% (inactive)
c1ccc2c(c1)oc1ccccc12,–,16.6% (inactive)
C=CCOC(N)=O,–,8.03% (inactive)
CCn1cc[n+](C)c1C,inactive,–
COC(=O)C(Cl)C(=O)OC,–,-15.8% [at 28.5 µM] (inactive)
O=P(Cl)(Cl)Cl,–,27.9% (inactive)
CCOC(=O)CC(SP(=O)(OC)OC)C(=O)OCC (stereo not given),inactive,–
CCOP(=S)(OCC)SCSC(C)(C)C,inactive,–
C=CCCC#N,–,59.8% (inactive)
CCC(C)(C)c1ccc(O)cc1,37.9 µM (active) and inactive,–
O=C(O)C(F)(F)C(F)(F)C(F)(F)C(F)(F)C(F)(F)C(F)(F)C(F)(F)C(F)(F)C(F)(F)C(F)(F)F,–,12.6% (inactive)

SMILES,Potency,"activity, negative = inhibition"
CC(Cl)CCl (stereo not given),–,9.7% (inactive)
Cc1ncc2n1-c1ccc(Cl)cc1C(c1ccccc1F)=NC2,–,3.5% [at 28.5 µM] (inactive)
O=C([O-])c1ccccn1.O=C([O-])c1ccccn1.O=C([O-])c1ccccn1.[Cr+3],–,-1.29% (inactive)
CCC[N+]1(C)CCCC1,inactive,–
CC1OC(C)OC(C)O1 (stereo not given),inactive,–
CC(C)CON=O,inactive,–
[O]=[Cr](=[O])([OH])[O][Cr](=[O])(=[O])[OH],inactive,–
O=C(Cl)C(Cl)Cl,–,8.3% (inactive)
NCCc1ccc(O)cc1,4.17 µM (active) and inactive,–
OCC1CO1 (stereo not given),inactive,–
CCOP(=S)(OCC)Oc1ccc([N+](=O)[O-])cc1,inactive,–
COc1ccccc1OC,–,-7.55% (inactive)
NNC(=S)NN,inactive,–
Cc1cc(-c2ccc(N)c(C)c2)ccc1N,inactive,–
CC[n+]1ccccc1,inactive,–
Nc1ncn[nH]1,inactive,–
COc1cc(OC)nc(Sc2cccc(Cl)c2C(=O)O)n1,–,-6.5% (inactive)
O=C(Cl)/C=C/C(=O)Cl,–,1.47% (inactive)
Oc1ccc(-c2ccccc2)cc1,–,-24.1% (inactive)
O=c1[nH]c2ccccc2c(=O)o1,inactive,–
